“And” between values parts separate entries of the source, which are not always exact repeats. Equal values may be shown once. The campaign covered roughly 420,000 compounds. About 50,000 (12%) were called active. Not shown: some 26% with an inconclusive outcome. Only a selection was taken, and actives are over-represented in it overall. Values without a mark were called inactive. The call rests on the fitted dose curve; in most records, active means well fitted inhibition curve with a large enough effect; inconclusive means small, poorly fitted or top-dose-only effect; inactive means flat fitted curve, though single readings scatter.
Assay: qHTS for Inhibitors of human tyrosyl-DNA phosphodiesterase 1 (TDP1): qHTS in cells in presence of CPT; further: nearly all actives have a fitted effect of over 55% in size
Details: chicken DT40 Tdp1-/-;hTDP1 cells + 20 nM CPT, ATP luminescence, 48 h; series mostly up to 46.2 µM; activity change, negative = growth inhibition: at the top concentration
Outline: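 Cell growth measured by CellTiter-Glo luminescence after a minimum 48 h, 37 C compound exposure with 20 nM CPT in Tdp1-knockout DT40 cells stably expressing hTDP1, seeded 400/well; qHTS titration format.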
On the % scale 0 is the no-effect control and ±100 the full control effect; potency means the concentration at half of the fitted maximal effect.

SMILES	activity change, negative = growth inhibition [%]	Potency
O=C(O)CCN(Cc1ccccc1)S(=O)(=O)c1c(Cl)cccc1Cl	-12.6	–
O=C(NNC(=O)C1CCN(c2ncccn2)CC1)c1ccccc1	-3.34	–
CN(C)/N=C/c1cn(-c2ccccc2)nc1-c1cccnc1	-32.9	–
O=C(NCCCn1ccnc1)c1cc2c(s1)CCCC2	-6.43	–
COc1cccc(NC(=O)CSc2nnc(-c3cccnc3)o2)c1	-1.45	–
O=C(Oc1ccc(-c2nc(-c3ccccn3)no2)cc1)c1ccccc1	–	8.2 µM (active)
c1ccc2c(NC3C4CC5CC(C4)CC3C5)nc(N3CCOCC3)nc2c1 (configuration not stated)	–	10.3 µM (active)
COc1cc(OC)c(NC(=O)Cc2ccc(-n3c(C)nc4cccnc43)cc2)cc1Cl	–	23.1 µM (active)
COCCNC(=O)COc1ccc(N(C)S(=O)(=O)c2ccc3ccccc3c2)cc1	-15.1	–
CC(C)(C)c1ccccc1NC(=O)CN1C(=O)NC2(CCCC2)C1=O	-1.6	–
Cc1cc[n+](-c2[nH]c(=O)sc2/C=N/NC(=O)c2ccccc2[O-])cc1C	5.4	–
CCc1ccc2[nH]c(=O)c(Cc3ccccc3)c(O)c2c1	-29.7	–
O=S(=O)(Nc1ccc(-n2cnnn2)cc1)c1ccc(Cl)cc1	1.72	–
O=C(CN1C2=NCCN2c2ccccc21)c1cccs1	-13.6	–
CC(C)(C(=O)N1CCC1(C)C(=O)NS(=O)(=O)c1ccc(Br)cc1)c1ccccc1 (configuration not stated)	-32.2	–
COc1ccccc1CNC(=O)C(=O)NCC(c1cccs1)S(=O)(=O)c1cccs1 (configuration not stated)	-6.96	–
Cc1nn(Cc2ccccc2)c(C)c1CNC(=O)c1ccc(F)c(S(=O)(=O)N2CCOCC2)c1	-13.2	–
CCCCCn1c(CCNC(=O)c2ccc(F)cc2)nc2ccccc21	–	23.1 µM (active)
NC(=O)CC[C@@H]1NC(=O)[C@@H]2CCCN2C(=O)c2cc([N+](=O)[O-])cc(F)c2NCCC[C@@H](C(N)=O)NC1=O	2.58	–
CCN(CC)C(=O)C1=C(C)N(Cc2ccc(F)cc2)C(=O)C(CC(=O)NC2CCCC2)C1 (configuration not stated)	-16.9	–
Cc1cccc(C)c1N1C(=O)CN(Cc2ccccc2)C1=S	-6.5	–
O=C(N/N=C/c1ccccc1O)/C(=C/c1ccccc1)CCO	–	3.26 µM (active)
CS(=O)(=O)N(CC(=O)N1CCc2ccccc2C1)c1ccc(Br)cc1	1.53	–
O=C(Nc1cccc(C(F)(F)F)c1)c1cnccn1	0.881	–
Cc1[nH]n(-c2cccc(Cl)c2)c(=O)c1-c1ccc(Cl)cc1	–	16.4 µM (active)
O=S(=O)(c1cnccc1N1CCN(/N=C/c2ccc(Br)cc2)CC1)N1CCCCC1	–	18.4 µM (active)

SMILES	activity change, negative = growth inhibition [%]	Potency
Cc1ccc(S(=O)(=O)NCC2CCC(C(=O)N3CCOCC3)CC2)cc1 (configuration not stated)	11.6	–
COc1cc2nc(C#Cc3nc4cc(OC)c(OC)cc4[nH]3)[nH]c2cc1OC	6.18	–
O=c1[nH]cnc(O)c1C(c1ccc(F)cc1)c1c(O)nc[nH]c1=O	6.39	–
COc1ccccc1C(=O)NC(CCSC)C(=O)NNC(=O)c1csc(N2CCOCC2)n1 (configuration not stated)	-12.3	–
Cc1ccc(C(=O)N2CCC(n3nccc3NC(=O)Nc3cccc(F)c3)CC2)cn1	1.87	–
O=C(NCc1ccco1)C(c1ccncc1)N(C(=O)Cn1nnc2ccccc21)c1ccccc1 (configuration not stated)	3.69	–
CNC(=O)NC(=O)C(C)N1CCN(C/C=C/c2ccccc2)CC1 (configuration not stated)	13.1	–
CC1Cc2[nH][nH]c(=O)c2C(C2CC2)O1 (configuration not stated)	-8.46	–
Cc1cc(C(=O)OCC(=O)NCc2ccco2)c(C)n1-c1ccccc1	–	2.31 µM (active)
CN(CCN1CCOCC1)Cc1nc(-c2ccc3c(c2)OCO3)no1	–	inactive
O=C(COC(=O)c1ccccc1)Nc1cccc(S(=O)(=O)N2CCOCC2)c1	-17.4	–
O=C(NCCN1CCOCC1)c1cc(Sc2cccc(Cl)c2)nc2ccccc12	-34	–
COC(=O)c1ccc(NC(=O)CSc2nc(N)c(NC(=O)c3ccc(Br)o3)c(=O)[nH]2)cc1	1.82	–
O=C(COC(=O)c1ccccc1)Nc1ccccc1Sc1ccccc1	-2.56	–
Cc1ccc(NS(=O)(=O)c2ccc(F)cc2)nc1	-7.37	–
O=C(NNc1cc(Cl)cc(Cl)c1)c1c(F)cccc1Cl	-10.4	–
CCCCN(C)c1nnc(NC(=O)Nc2ccc(Br)c(C)c2)s1	-27.6	–
CC(=O)c1cccc(NC(=O)COc2ccc(S(=O)(=O)N3CCOCC3)cc2)c1	-18.5	–
c1cncc(CNc2ccnc(-c3ccc4c(c3)OCO4)n2)c1	–	8.2 µM (active)
O=C(CSc1nnnn1-c1ccccc1)NCc1ccco1	-15.8	–
CN(C)C(=O)N1CCNCC1	-3.78	–
Cc1ccc(Nc2c(-c3ccc(C)s3)nc3ccccn23)cc1	–	16.4 µM (active) and 20 µM (active)
CC(CCc1ccccc1)NC(=O)c1cnc(Cl)c(Cl)c1 (configuration not stated)	-28.4	–
COc1cc(C(=O)NC(=S)NCc2ccco2)cc(OC)c1OC	–	18.4 µM (active)
COc1ccc(-c2[nH][nH]c(=O)c2NC(=O)c2ccc([N+](=O)[O-])cc2)cc1	1.08	–
COc1ccc(CNC(=O)CC2Oc3ccc(C)cc3NC2=O)cc1 (configuration not stated)	-7.07	–
